The supplement of paper PMC10849652
Of roughly 7,900 targets only a part is listed; those with a hit were picked by preference. About 0.6% of all pairs of compound and target were hits. A number with no mark means an inactive call.

What was measured:
Test in all cases: log2 fold change, soluble protein after heating vs DMSO (PISA); higher = thermal stabilisation; K562 cells, 10 uM, 30 min; active = over 0.2 and 3.5 SD of the protein, either way, in both replicates (recomputed)
[1] = compound: CC[C@@H]1C(=O)N(C)c2cnc(Nc3ccc(C(=O)NC4CCN(C)CC4)cc3OC)nc2N1C1CCCC1
Procedure, shortened: (§1)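 K562 cells at 2×10^6 cells/mL were exposed to 10 μM compound for 30 min, then aliquots were heated for 3 min across 48°C-58°C, pooled, and extracted in PBS containing 0.5% NP-40 at 4°C. The supernatant after 21,000xg for 90 min was taken as soluble protein and measured by TMTpro 16plex LC-MS/MS with channel sums equalised. Thermal stability is reported relative to control samples, with values from duplicates. Fold changes are given on a log2 scale.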

[2] = compound: CC[C@@H]1C(=O)N(C)c2cnc(Nc3ccc(C(=O)N[C@H]4CC[C@H](N5CCN(CC6CC6)CC5)CC4)cc3OC)nc2N1C(C)C [volasertib]
Procedure, shortened: as §1

[3] = compound: CC[C@H](C)N1C=C(C2=C(C=C(C=C21)C3=CN=C(C=C3)N4CCNCC4)C(=O)NCC5=C(C=C(NC5=O)C)C)C
Procedure, shortened: as §1

[4] = compound: CC[C@H](C)[C@@H](C(=O)N[C@@H]([C@@H](C)O)C(=O)N[C@@H](CC(C)C)C(=O)[C@]1(CO1)C)NC(=O)[C@H]([C@@H](C)CC)N(C)C(=O)C [epoxomicin]
Procedure, shortened: as §1

[5] = compound: CCn1c(C(=O)N(C2CC2)C2CC2)cc2c3c(ncn3C)c(Nc3cc(C)n(C)n3)nc21
Procedure, shortened: as §1

[6] = compound: CCn1cc(-c2ccnc3[nH]c(-c4cccc(CN(C)C)c4)cc23)c(-c2ccc(NC(=O)N(C)C)cc2)n1
Procedure, shortened: as §1

[7] = compound: CN(C)CC(=O)Nc1ccc2[nH]c(=O)c3ccccc3c2c1
Procedure, shortened: as §1

[8] = compound: CN(CCOC1=CC=C(C=C1)C[C@H]2C(=O)NC(=O)S2)C3=CC=CC=N3 (racemic) [rosiglitazone]
Procedure, shortened: as §1

[9] = compound: CN1C2=C(C3=C1C(=O)N(N=C3)CC4=CC(=CC=C4)N)SC(=C2)S(=O)C
Procedure, shortened: as §1

[10] = compound: CN1CCC(CNc2ccc3ncc(-c4cccc(OC(F)(F)F)c4)n3n2)CC1
Procedure, shortened: as §1

[11] = compound: CN1CCN(CCOc2cc(OC3CCOCC3)c3c(Nc4c(Cl)ccc5c4OCO5)ncnc3c2)CC1 [saracatinib]
Procedure, shortened: as §1

[12] = compound: CN1CCN(c2nc(C3=C(c4c[nH]c5ccccc45)C(=O)NC3=O)c3ccccc3n2)CC1 [sotrastaurin]
Procedure, shortened: as §1

[13] = compound: CN1CC[C@H](c2c(O)cc(O)c3c(=O)cc(-c4ccccc4Cl)oc23)[C@H](O)C1 [alvocidib]
Procedure, shortened: as §1

[14] = compound: CN1CCc2c(c3ccccc3n2Cc2ccc(C(=O)NO)cc2)C1 [Tubastatin A]
Procedure, shortened: as §1

[15] = compound: CNC(=O)C1=CC=CC=C1NC2=NC(=NC=C2Cl)NC3=C(C=C(C=C3)N4CCOCC4)OC
Procedure, shortened: as §1

[16] = compound: CNC(=O)c1ccc(Nc2ncc(C(F)(F)F)c(NCc3nccnc3N(C)S(C)(=O)=O)n2)cc1 [defactinib]
Procedure, shortened: as §1

[17] = compound: CNCc1ccc(-c2[nH]c3cc(F)cc4c3c2CCNC4=O)cc1 [rucaparib]
Procedure, shortened: as §1

[18] = compound: CNc1nc(-c2ccc3c(N)n[nH]c3c2)cc(N2C[C@@H](C(=O)NC3CCCCC3)CC[C@H]2C)n1
Procedure, shortened: as §1

[19] = compound: COC(=O)N[C@@H](C)CNc1nccc(-c2cn(C(C)C)nc2-c2cc(Cl)cc(NS(C)(=O)=O)c2F)n1 [encorafenib]
Procedure, shortened: as §1

[20] = compound: COC(=O)[C@H](CCSC)NC(=O)C1=C(C=C(C=C1)NC[C@H](CS)N)C2=CC=CC=C2
Procedure, shortened: as §1

Chain of UniProt P56556 (P56556 whole entry, looked up): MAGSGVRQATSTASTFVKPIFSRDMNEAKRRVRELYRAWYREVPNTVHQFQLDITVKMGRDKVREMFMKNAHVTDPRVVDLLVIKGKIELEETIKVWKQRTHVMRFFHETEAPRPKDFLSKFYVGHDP
Chain of UniProt O00483 (O00483 whole entry, looked up): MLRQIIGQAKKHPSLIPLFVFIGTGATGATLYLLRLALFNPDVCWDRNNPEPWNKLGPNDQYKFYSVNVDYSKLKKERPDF
Chain of UniProt Q5TFE4 (Q5TFE4 whole entry, looked up): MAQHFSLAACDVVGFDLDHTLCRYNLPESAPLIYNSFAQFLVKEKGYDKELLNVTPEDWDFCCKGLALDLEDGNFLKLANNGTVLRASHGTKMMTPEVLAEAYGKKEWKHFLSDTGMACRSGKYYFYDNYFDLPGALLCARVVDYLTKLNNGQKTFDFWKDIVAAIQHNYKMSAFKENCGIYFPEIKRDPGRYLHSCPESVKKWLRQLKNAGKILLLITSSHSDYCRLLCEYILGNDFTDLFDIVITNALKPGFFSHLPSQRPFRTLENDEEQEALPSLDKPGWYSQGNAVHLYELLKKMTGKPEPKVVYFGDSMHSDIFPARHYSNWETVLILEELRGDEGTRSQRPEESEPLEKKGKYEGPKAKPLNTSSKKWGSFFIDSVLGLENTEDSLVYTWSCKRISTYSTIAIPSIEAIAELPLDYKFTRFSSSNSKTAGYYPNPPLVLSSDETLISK
Chain of UniProt Q8WV92 (Q8WV92 whole entry, looked up): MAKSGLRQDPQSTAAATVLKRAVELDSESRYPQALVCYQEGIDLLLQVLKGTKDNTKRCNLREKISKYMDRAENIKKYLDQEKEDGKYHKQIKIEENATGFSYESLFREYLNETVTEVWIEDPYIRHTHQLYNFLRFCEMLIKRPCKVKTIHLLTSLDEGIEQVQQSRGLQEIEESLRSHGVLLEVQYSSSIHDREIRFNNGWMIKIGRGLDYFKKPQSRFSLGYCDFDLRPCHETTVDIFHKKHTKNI
Chain of UniProt O43847 (O43847 whole entry, looked up): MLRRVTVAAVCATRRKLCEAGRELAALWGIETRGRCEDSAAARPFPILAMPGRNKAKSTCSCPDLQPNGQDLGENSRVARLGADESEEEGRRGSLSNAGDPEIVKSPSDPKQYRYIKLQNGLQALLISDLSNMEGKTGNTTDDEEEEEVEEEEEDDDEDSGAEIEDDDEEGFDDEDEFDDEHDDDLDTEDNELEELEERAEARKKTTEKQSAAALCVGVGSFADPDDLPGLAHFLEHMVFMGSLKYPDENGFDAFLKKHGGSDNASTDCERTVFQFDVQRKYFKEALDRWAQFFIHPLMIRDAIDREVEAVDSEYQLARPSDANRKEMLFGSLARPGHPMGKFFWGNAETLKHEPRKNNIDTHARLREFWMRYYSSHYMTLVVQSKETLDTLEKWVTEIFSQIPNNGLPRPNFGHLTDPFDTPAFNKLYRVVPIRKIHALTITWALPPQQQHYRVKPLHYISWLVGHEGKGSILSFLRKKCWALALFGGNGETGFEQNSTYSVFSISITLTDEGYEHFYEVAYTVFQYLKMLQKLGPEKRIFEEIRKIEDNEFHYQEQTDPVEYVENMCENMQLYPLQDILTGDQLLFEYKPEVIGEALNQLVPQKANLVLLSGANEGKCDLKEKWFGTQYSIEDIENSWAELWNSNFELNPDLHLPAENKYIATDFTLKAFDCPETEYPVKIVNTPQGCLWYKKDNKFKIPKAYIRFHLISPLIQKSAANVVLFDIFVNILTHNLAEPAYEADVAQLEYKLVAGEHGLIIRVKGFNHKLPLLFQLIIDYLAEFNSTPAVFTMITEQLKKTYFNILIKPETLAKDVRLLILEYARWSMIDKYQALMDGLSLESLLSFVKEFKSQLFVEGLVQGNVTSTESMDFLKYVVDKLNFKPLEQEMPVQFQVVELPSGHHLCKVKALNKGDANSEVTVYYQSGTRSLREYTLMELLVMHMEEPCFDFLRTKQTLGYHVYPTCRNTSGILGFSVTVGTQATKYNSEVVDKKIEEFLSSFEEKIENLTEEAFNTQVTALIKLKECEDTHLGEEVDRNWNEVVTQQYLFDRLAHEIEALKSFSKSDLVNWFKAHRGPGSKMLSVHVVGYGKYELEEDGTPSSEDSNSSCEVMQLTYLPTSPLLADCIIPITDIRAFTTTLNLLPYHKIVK
Chain of UniProt Q16656 (Q16656 whole entry, looked up): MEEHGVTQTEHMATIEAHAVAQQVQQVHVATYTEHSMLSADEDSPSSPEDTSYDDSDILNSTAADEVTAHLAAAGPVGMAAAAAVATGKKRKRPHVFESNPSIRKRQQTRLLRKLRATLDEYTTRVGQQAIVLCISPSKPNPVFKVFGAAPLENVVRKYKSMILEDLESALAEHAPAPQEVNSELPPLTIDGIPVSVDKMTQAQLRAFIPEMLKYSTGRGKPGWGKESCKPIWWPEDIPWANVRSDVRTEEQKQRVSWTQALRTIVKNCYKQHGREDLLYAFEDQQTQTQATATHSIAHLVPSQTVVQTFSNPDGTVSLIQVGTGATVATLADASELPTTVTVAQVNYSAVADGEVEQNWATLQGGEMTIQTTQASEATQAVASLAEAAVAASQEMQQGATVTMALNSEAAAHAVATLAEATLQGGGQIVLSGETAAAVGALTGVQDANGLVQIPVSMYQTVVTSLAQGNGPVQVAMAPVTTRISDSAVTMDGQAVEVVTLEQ
Chain of UniProt P30419 (P30419 whole entry, looked up): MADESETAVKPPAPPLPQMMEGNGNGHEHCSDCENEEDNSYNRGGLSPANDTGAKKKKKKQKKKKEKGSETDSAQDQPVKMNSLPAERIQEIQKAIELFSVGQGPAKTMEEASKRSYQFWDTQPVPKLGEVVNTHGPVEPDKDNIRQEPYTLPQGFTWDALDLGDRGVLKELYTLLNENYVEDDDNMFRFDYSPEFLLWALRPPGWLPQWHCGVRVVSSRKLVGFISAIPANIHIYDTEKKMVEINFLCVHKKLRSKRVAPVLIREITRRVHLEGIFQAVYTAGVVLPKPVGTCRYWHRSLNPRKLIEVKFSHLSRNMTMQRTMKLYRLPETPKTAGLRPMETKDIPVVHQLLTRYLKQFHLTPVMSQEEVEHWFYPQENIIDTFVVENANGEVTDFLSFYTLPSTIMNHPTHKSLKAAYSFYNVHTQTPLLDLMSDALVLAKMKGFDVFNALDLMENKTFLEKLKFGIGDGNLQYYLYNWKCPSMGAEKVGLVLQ
Chain of UniProt O95169 (O95169 whole entry, looked up): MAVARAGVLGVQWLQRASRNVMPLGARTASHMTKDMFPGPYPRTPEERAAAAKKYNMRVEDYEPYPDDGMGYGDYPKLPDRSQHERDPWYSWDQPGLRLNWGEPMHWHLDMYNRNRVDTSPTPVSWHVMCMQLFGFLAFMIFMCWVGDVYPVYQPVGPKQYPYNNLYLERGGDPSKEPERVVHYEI
Chain of UniProt Q96BN8 (Q96BN8 whole entry, looked up): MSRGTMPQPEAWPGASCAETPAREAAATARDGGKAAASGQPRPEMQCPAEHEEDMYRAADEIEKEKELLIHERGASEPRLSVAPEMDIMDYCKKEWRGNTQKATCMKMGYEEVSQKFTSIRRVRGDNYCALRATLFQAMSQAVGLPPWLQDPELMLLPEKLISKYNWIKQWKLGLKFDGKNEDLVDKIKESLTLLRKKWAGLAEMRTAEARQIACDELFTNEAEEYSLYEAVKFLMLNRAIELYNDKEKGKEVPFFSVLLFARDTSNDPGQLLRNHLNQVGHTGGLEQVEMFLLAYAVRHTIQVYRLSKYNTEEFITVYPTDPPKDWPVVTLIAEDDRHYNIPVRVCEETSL
Chain of UniProt O95747 (O95747 whole entry, looked up): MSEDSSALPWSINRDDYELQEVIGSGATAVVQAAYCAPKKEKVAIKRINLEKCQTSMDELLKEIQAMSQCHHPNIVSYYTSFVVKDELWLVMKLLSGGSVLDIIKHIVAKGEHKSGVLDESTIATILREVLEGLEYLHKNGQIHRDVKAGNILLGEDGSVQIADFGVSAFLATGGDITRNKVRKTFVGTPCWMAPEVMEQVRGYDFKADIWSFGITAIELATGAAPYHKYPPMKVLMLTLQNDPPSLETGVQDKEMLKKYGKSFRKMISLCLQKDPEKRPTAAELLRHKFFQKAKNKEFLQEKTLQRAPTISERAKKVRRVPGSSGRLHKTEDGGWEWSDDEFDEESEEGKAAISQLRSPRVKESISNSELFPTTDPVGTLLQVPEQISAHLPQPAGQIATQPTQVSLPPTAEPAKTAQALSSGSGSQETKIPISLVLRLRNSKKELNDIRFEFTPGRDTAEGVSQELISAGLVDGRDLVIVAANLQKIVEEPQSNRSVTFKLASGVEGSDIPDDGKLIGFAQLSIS
Chain of UniProt P49321 (P49321 whole entry, looked up): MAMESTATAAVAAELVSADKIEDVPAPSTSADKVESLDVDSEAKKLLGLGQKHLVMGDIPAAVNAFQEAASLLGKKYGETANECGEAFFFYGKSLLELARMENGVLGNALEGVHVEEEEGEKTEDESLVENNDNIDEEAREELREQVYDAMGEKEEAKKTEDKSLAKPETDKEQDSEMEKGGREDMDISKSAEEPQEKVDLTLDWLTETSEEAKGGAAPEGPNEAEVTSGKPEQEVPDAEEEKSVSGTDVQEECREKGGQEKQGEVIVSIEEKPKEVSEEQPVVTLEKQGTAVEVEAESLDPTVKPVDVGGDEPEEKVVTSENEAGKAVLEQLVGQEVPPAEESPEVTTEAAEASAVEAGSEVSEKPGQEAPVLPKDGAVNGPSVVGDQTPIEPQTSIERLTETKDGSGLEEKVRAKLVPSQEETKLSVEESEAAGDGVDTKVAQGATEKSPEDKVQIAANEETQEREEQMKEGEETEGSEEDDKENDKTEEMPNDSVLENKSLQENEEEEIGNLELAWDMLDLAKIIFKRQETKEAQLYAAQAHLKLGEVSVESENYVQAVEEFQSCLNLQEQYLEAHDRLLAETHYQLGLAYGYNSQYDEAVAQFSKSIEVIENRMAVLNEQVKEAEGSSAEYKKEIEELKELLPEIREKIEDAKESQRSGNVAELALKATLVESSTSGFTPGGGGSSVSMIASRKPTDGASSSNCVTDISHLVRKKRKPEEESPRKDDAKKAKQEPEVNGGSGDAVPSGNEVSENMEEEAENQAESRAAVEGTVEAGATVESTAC

| Target | log2 fold change [1] | log2 fold change [2] | log2 fold change [3] | log2 fold change [4] | log2 fold change [5] | log2 fold change [6] | log2 fold change [7] | log2 fold change [8] | log2 fold change [9] | log2 fold change [10] | log2 fold change [11] | log2 fold change [12] | log2 fold change [13] | log2 fold change [14] | log2 fold change [15] | log2 fold change [16] | log2 fold change [17] | log2 fold change [18] | log2 fold change [19] | log2 fold change [20] |
| --- | --- | --- | --- | --- | --- | --- | --- | --- | --- | --- | --- | --- | --- | --- | --- | --- | --- | --- | --- | --- |
| NDUFA4 (UniProt O00483) | 0.033 | 0.042 | -0.019 | 0.369 (active) | 0.09 | 0.019 | -0.039 | -0.026 | 0.018 | 0.101 | 0.021 | 0.021 | 0.022 | -0.029 | 0.009 | -0.03 | -0.106 | -0.129 | -0.04 | 0.001 |
| MRPS2 (UniProt Q9Y399) | -0.048 | 0.037 | 0.053 | 0.02 | -0.01 | -0.045 | 0.031 | -0.003 | 0.016 | 0.044 | -0.243 | -0.145 | 0.005 | 0.036 | -0.021 | 0.034 | 0.104 | 0.035 | 0.084 | -0.088 |
| NMT1 (UniProt P30419) | 0.028 | -0.21 | 0.036 | 0.014 | 0.016 | -0.028 | -0.022 | -0.073 | 0.007 | -0.097 | -0.046 | 0.019 | 0.001 | -0.029 | -0.003 | 0.015 | -0.009 | 0.013 | -0.002 | 0.024 |
| NRF1 isoform 4 (UniProt Q16656) | -0.173 | -0.501 (active) | 0.087 | 0.268 | -0.056 | 0.035 | 0.08 | 0.1 | -0.084 | 0.037 | 0.102 | -0.045 | -0.159 | 0.015 | -0.016 | -0.34 (active) | -0.11 | -0.061 | 0.036 | 0.015 |
| NDUFA6 (UniProt P56556) | -0.069 | -0.252 | 0.098 | 0.115 | -0.086 | -0.089 | 0.081 | 0.116 | -0.022 | -0.072 | -0.037 | 0.003 | -0.122 | 0.021 | -0.039 | -0.068 | 0.006 | 0.044 | 0.034 | -0.039 |
| MORC3 (UniProt Q14149) | -0.141 | -0.509 (active) | 0.086 | 0.125 | -0.02 | -0.027 | 0.071 | 0.084 | -0.058 | -0.017 | 0 | -0.141 | -0.08 | -0.247 | 0.249 | -0.184 | 0.044 | -0.02 | 0.076 | -0.048 |
| NT5DC1 (UniProt Q5TFE4) | 0.165 | 0.051 | -0.026 | 0.045 | 0.015 | -0.054 | 0.014 | 0.008 | -0.037 | -0.063 | -0.012 | 0.026 | -0.049 | 0 | 0.115 | -0.004 | -0.057 | -0.058 | -0.029 | 0.037 |
| NDUFB8 (UniProt O95169) | 0.008 | -0.016 | -0.036 | 0.074 | 0.041 | 0.055 | 0.016 | 0.025 | 0 | 0.097 | -0.064 | 0.071 | -0.077 | -0.016 | 0.002 | -0.037 | 0.003 | -0.073 | 0.016 | -0.048 |
| OXSR1 (UniProt O95747) | -0.122 | -0.274 (active) | 0.049 | 0.03 | -0.018 | -0.077 | 0.043 | 0.053 | 0.008 | -0.24 (active) | -0.048 | 0.004 | -0.094 | 0.038 | -0.061 | -0.093 | 0.001 | 0.033 | 0.042 | -0.051 |
| NUDT1 (UniProt P36639) | 0.971 (active) | 1.35 (active) | -0.012 | -0.039 | -0.113 | -0.19 | 0.06 | 0.054 | -0.088 | 0.157 | 0.068 | 0.043 | -0.038 | 0.193 | 0.05 | 0.019 | 0.416 | 0.196 | -0.03 | -0.074 |
| NRDC isoform 2 (UniProt O43847) | -0.18 | -0.371 (active) | 0.069 | 0.038 | -0.067 | -0.087 | 0.055 | 0.073 | 0 | -0.087 | -0.024 | -0.028 | -0.078 | -0.009 | -0.033 | -0.077 | 0.092 | 0.01 | 0.024 | -0.076 |
| MRPS9 (UniProt P82933) | 0.094 | 0.109 | 0.076 | -0.009 | -0.082 | 0.027 | -0.004 | 0.012 | 0.071 | 0.001 | -0.064 | -0.072 | 0.043 | 0.04 | 0.013 | 0.056 | 0.087 | 0.136 | 0.05 | -0.081 |
| NASP (UniProt P49321) | -0.118 | -0.277 (active) | 0.049 | 0.046 | 0.035 | -0.03 | 0.004 | 0.029 | -0.061 | -0.051 | 0 | -0.045 | -0.08 | 0.012 | 0.073 | -0.085 | -0.11 | -0.041 | 0.001 | -0.004 |
| OTULIN (UniProt Q96BN8) | 0.045 | -0.331 | 0.074 | 0.037 | -0.093 | -0.084 | 0.054 | 0.051 | 0.015 | -0.226 | -0.029 | -0.044 | 0.046 | 0.019 | -0.009 | -0.029 | 0.02 | -0.053 | -0.012 | -0.012 |
| MITD1 (UniProt Q8WV92) | -0.16 | -0.266 | 0.077 | 0.147 | 0.117 | 0.057 | 0.049 | -0.016 | 0.079 | -0.365 | -0.031 | -0.002 | -0.005 | 0.161 | -0.146 | 0.133 | 0.097 | -0.112 | -0.018 | -0.043 |
